Calls of active or inactive are those of the source.

Test [1] in a line: small molecules captured by biotinylated probe aFSTL3 – biochemical, small-molecule microarray, fluorescence 635/667, stem cell growth factor project, primary screen (AID 1064).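 Also: measures binding of the biotinylated anti-FSTL3 antibody to printed compounds.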 The following applies: higher = more signal.
Test [2] is described as follows: binders from COS7 lysate, DM2A8 probe, primary screen, torsin A project, cell lysate, small-molecule microarray, fluorescence 635/667 (AID 1065). The conditions noted are these: higher = more signal, COS7 lysate expressing mutant human TOR1A.
Test [3] in a line: small molecules captured by biotinylated probe aFGF2 – biochemical, small-molecule microarray, fluorescence 635/667, stem cell growth factor project, primary screen (AID 1067).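 Also: measures binding of biotinylated aFGF2 protein to printed compounds on slides; z-score merges feature fluorescence and signal-to-noise across triplicate slides.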 The following applies: higher = more signal.
Test [4] is described as follows: small molecules captured by biotinylated probe aFGF10 – biochemical, small-molecule microarray, fluorescence 635/667, stem cell growth factor project, primary screen (AID 1071).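 Also: score merges 667 nm spot intensity and signal to noise from triplicate slides.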 The conditions noted are these: higher = more signal.
Test [5] has as its target Neurogenic locus notch homolog protein 2 (Homo sapiens) (UniProt Q04721). The test is described as follows: small molecules binding Notch2 protein – biochemical, small-molecule microarray, 635 nm fluorescence, stem cell growth factors, primary screen (AID 1073). The following applies: higher = more signal.
Test [6] addresses Pro-neuregulin-1, membrane-bound isoform (Homo sapiens) (UniProt Q02297). Nature of the test: small molecules binding neuregulin-1 protein – biochemical, small-molecule microarray, fluorescence 635/667, psychiatric disease protein project, primary screen (AID 1075).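 Also: score combines 667 nm spot fluorescence with signal to noise.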 The following applies: NRG1 binding, 635 nm fluorescence, higher = more signal.
In test [7] the test system is Neuregulin-1 EGF-like domain. The test is described as follows: small molecules binding NRG1 EGF domain – biochemical, small-molecule microarray, 635 nm fluorescence, primary screen (AID 1081).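 Also: binding of the protein to compounds printed on small-molecule microarray slides.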 The following applies: higher = more signal.
Test [8] is described as follows: FRG1 expression reporter modulators in myotubes – cell-based, C2C12 myotubes, firefly/Renilla luciferase, luminescence, FRG1 inhibition for FSHD, primary screen (AID 1084). The conditions noted are these: FRG1 promoter luciferase, higher = more signal, called active from +8 up or from −8 down.
Test [9] can be described thus: small molecules captured by biotinylated probe aFST – biochemical, small-molecule microarray, fluorescence 635/667, stem cell growth factor project, primary screen (AID 1086).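 Also: score merges 667 nm fluorescence with signal-to-noise of each printed compound spot.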 The conditions noted are these: higher = more signal.
Test [10] can be described thus: binders of probe aHhip on microarray, primary screen, stem cell growth factor project, biochemical, small-molecule microarray, fluorescence 635/667 (AID 1087).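 Also: score merges spot fluorescence at 667nm with spot signal to noise ratio.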 The following applies: higher = more signal.
Test [11] deals with PRMT1 (protein arginine N-methyltransferase 1). The test is described as follows: small molecules binding arginine methyltransferase PRMT1 – biochemical, small-molecule microarray, 635 nm fluorescence, primary screen (AID 1088).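 Also: binding of Prmt1 protein to compounds spotted on small-molecule microarray slides.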 The conditions noted are these: higher = more signal.
The nature of test [12]: growth effects on S. cerevisiae YJM789 – YJM789 clinical isolate, OD600, 24 h, basal, primary screen (AID 1089).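 Also: growth of clinical yeast isolate S. cerevisiae YJM 789 seeded 1000 cells per well; test concentration not given here.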 The following applies: higher = more signal, called active from +8 up or from −8 down.
Test [13] is described as follows: S. pombe growth modifiers, basal conditions – strain 972, OD600, 24 h, no modulator, primary screen (AID 1090).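 Also: basal condition with compound alone and no growth modifier present; test concentration not given here.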 The following applies: S. pombe 972 growth, higher = more signal, called active from +8 up or from −8 down.
A short description of test [14]: budding yeast growth modifiers under rapamycin – strain BY4716, OD600, 96 h, primary screen (AID 1091). Also: test concentration not given here. The following applies: S. cerevisiae BY4716 + rapamycin, higher = more signal, called active from +8 up or from −8 down.
Test [15] concerns the target Torsin-1A-interacting protein 2 (Homo sapiens) (UniProt Q8NFQ8). Nature of the test: small molecules binding lysate-expressed LULL1 – cell lysate, human LULL1 lysate, 635/667 nm fluorescence, primary screen (AID 1092).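 Also: score merges per-feature 667 nm fluorescence with signal-to-noise.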 The following applies: small-molecule microarray, hLULL1 lysate binding, 635 nm fluorescence; higher = more signal.
Test [16] can be described thus: optical density change of DRC41 E. coli – strain DRC41, OD650, 24 h, E. coli filamentation project, primary screen (AID 1093).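 Also: MC1000 strain lacking acrAB efflux and sulA so SOS filamentation is blocked; test concentration not given here.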 The conditions noted are these: E. coli DRC41 growth, higher = more signal, called active from +8 up or from −8 down.
A short description of test [17]: probe aLefty2 binding to arrayed compounds – biochemical, biotinylated probe, 635/667 nm fluorescence, primary screen (AID 1094).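 Also: score merges spot fluorescence near 667 nm with spot signal-to-noise ratio.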 The conditions noted are these: small-molecule microarray, higher = more signal.
Test [18] deals with Noggin (protein binding on small-molecule microarray). The test is described as follows: small molecules binding Noggin protein – biochemical, 635/667 nm fluorescence, primary screen (AID 1095).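 Also: score merges 667 nm feature fluorescence with signal to noise over triplicate slides.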 The conditions noted are these: 635 nm fluorescence, higher = more signal.
The target of test [19] is Neurogenic locus notch homolog protein 3 (Homo sapiens) (UniProt Q9UM47). Nature of the test: small molecules binding NOTCH3 protein – biochemical, 635/667 nm fluorescence, primary screen (AID 1096). The following applies: small-molecule microarray, 635 nm fluorescence, higher = more signal.
Sequence of Neurogenic locus notch homolog protein 3 (Homo sapiens) (Q9UM47 whole entry, looked up): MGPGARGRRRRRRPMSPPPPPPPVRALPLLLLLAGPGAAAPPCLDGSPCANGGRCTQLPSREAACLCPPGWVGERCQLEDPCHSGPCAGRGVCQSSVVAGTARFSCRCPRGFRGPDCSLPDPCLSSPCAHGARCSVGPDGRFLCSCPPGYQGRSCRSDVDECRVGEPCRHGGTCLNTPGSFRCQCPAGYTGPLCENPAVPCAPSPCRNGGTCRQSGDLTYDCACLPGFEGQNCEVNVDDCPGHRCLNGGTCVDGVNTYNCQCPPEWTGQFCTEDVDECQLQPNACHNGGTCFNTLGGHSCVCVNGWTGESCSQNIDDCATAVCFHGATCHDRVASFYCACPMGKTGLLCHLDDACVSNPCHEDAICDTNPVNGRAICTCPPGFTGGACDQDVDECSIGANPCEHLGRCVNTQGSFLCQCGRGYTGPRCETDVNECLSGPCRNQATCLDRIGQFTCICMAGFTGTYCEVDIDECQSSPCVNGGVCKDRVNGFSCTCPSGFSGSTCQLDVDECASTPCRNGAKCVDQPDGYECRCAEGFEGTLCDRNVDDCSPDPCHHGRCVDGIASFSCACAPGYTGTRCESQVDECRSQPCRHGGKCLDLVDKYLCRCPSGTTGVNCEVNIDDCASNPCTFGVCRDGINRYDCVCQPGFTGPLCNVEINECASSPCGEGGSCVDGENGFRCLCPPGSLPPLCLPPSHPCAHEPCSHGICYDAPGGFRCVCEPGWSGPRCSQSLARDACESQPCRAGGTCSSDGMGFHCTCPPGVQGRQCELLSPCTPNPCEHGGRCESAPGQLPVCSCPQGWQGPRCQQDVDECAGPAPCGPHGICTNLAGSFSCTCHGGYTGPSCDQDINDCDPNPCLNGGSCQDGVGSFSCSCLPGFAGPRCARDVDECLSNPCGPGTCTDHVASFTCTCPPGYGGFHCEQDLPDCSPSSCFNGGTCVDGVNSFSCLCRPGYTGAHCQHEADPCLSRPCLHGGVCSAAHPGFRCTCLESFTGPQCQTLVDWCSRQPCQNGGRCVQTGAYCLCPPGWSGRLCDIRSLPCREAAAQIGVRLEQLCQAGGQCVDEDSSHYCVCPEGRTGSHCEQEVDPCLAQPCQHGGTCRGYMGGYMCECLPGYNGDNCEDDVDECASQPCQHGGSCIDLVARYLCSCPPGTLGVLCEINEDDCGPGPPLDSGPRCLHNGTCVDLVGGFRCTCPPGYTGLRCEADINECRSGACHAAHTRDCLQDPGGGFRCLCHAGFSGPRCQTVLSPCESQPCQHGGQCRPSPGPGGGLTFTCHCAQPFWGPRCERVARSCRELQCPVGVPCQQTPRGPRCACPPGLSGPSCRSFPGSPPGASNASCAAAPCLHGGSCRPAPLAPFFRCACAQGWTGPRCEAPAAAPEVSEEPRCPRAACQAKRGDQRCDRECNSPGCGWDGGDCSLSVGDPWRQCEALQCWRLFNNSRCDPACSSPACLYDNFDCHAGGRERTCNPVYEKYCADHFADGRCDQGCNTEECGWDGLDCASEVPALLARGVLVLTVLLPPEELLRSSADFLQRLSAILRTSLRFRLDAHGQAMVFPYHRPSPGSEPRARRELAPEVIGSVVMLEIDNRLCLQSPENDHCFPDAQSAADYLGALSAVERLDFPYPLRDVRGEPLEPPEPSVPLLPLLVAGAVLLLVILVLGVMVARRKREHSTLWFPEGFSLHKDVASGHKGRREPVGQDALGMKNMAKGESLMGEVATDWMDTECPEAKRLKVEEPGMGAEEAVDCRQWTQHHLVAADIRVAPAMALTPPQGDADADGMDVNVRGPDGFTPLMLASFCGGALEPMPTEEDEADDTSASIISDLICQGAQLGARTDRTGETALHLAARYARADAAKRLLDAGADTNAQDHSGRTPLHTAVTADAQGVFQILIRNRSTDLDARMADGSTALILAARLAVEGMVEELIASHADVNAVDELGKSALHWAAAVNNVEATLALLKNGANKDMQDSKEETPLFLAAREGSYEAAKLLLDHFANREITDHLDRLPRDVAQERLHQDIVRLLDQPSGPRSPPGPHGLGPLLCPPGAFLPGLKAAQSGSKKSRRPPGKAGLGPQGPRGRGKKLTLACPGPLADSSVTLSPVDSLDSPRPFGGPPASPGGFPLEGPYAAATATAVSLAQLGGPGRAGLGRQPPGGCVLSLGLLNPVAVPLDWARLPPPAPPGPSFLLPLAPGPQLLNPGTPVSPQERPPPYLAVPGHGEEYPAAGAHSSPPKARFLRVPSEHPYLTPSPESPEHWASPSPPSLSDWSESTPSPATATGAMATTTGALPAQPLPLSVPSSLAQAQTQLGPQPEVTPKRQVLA
Test [20] in a line: probe aEGFR binding to arrayed compounds – biochemical, biotinylated probe, 635/667 nm fluorescence, primary screen (AID 1097).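 Also: probe is a biotinylated anti-EGFR antibody binding compounds printed on slides; score combines fluorescence near 667 nm and signal to noise of each spot.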 The following applies: small-molecule microarray, higher = more signal.

Sequence of Torsin-1A-interacting protein 2 (Homo sapiens) (Q8NFQ8 whole entry, looked up): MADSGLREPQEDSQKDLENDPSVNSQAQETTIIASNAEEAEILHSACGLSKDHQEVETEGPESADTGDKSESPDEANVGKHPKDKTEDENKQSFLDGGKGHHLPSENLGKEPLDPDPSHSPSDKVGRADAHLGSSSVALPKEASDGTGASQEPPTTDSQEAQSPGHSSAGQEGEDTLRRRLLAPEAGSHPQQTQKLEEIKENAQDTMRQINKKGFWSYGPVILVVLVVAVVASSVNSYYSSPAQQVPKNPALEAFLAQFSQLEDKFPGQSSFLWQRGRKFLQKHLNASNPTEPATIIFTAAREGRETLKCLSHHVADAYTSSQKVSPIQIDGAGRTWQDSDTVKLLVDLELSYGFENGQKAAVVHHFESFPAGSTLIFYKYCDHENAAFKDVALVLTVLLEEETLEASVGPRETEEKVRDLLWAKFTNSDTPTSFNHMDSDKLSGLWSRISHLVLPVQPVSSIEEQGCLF
Sequence of Pro-neuregulin-1, membrane-bound isoform (Homo sapiens) (Q02297 whole entry, looked up, the tested form may be a part, canonical isoform): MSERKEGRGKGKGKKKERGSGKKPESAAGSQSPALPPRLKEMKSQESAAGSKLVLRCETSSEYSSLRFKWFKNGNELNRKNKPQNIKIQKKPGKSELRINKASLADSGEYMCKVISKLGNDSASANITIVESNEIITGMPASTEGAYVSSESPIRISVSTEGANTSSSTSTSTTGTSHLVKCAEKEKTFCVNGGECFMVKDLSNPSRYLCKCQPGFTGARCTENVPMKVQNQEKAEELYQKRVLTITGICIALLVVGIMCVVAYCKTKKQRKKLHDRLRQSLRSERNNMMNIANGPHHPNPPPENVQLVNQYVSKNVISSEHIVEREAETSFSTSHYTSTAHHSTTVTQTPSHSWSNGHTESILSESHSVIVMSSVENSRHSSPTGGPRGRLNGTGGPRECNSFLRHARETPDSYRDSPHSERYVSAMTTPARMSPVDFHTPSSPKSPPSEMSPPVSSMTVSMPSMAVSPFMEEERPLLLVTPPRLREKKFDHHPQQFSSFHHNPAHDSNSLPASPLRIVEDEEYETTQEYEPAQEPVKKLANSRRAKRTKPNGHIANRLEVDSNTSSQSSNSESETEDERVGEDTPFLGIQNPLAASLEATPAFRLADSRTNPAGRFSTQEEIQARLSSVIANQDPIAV

As for `Cc1c(NC(=O)/C(C#N)=C/c2ccc(Cl)cc2)c(=O)n(-c2ccccc2)n1C`, the composite z-score in [1] was -0.268; in test [2], -0.113; in test [3], -0.0909; in [4], 0.589; in [5], 0.746; in test [6], 0.942. The composite z-score is 1.2 in [7]; 0.52 in test [9]; 0.0623 in test [10]; 0.505 in test [11]; 1.55 in test [15]; -0.0657 in [17]. Moreover, the composite z-score is 0.532 in test [18], 0.992 in [19] and -0.153 in test [20]. Also, the z-score in test [8] was -0.131 (inactive); in [12] it was -1.53 (inactive); in test [13] it was -1.57 (inactive); in [14] it was -0.311 (inactive); in test [16], -0.155 (inactive).

As to `COCCOC(=O)N1C(=O)[C@@]2(c3ccccc31)[C@H](c1ccc(OCCO)cc1)N1[C@H](c3ccccc3)[C@H](c3ccccc3)OC(=O)[C@H]1[C@@H]2C(=O)N1CCN(c2ncccn2)CC1`, the composite z-score was -0.185 in [1]; 0.751 in test [2]; 0.0323 in test [3]; 0.559 in [4]; 1.47 in test [5]; 1.33 in test [6]. Also, the composite z-score in test [7] was determined as 1.24; in [9] it was 0.742; in test [10] it was 0.107; in test [11], 1.54; in test [15], 2.5; in test [17] it was 0.101. In addition, the composite z-score was determined as 1.34 in [18], 1.05 in test [19] and 0.241 in [20]. Further, the z-score in test [8] is -0.132 (inactive); in [12] it was 1.52 (inactive); in [13] it was 1.01 (inactive); in [14], 5.4 (inactive); in test [16], 0.374 (inactive).

Consider `CCOC(=O)C[C@H]1[C@H](OC(=O)c2ccc(-c3ccccc3)cc2)[C@@H](NC(=O)CC(C)C)c2cc(OCCCO)ccc2N1C(=O)Cc1ccc(OC)cc1`, for which the composite z-score in test [1] is 0.0706; in test [2], 0.445; in [3] it was -0.0131; in test [4] it was 0.135; in test [5], 0.119; in [6], 0.828. Further, the composite z-score in test [7] is -0.023; in test [9], 0.367; in [10] it was 0.77; in [11], 0.403; in test [15], 0.734; in test [17] it was 0.19. Moreover, the composite z-score in test [18] is -0.316; in test [19], -0.117; in test [20] it was -0.0084. Further, the z-score was -0.33 (inactive) in test [8]; -1.15 (inactive) in [12]; -0.218 (inactive) in test [13]; 0.143 (inactive) in [14]; -1.1 (inactive) in [16].

In the case of `COc1cc2c(cc1O)C(c1ccc(CN3CCCC3)cc1)N(Cc1cccc(OC(F)(F)F)c1)CC2` (stereo not given), the composite z-score in test [1] was 0.254; in test [2], 0.956; in test [3], -0.0568; in [4], 0.0247; in test [5], 0.473; in [6], 1.56. The composite z-score was 1.27 in test [7]; 0.155 in test [9]; -0.0317 in test [10]; 0.996 in [11]; 3.04 in test [15]; 0.045 in [17]. Also, the composite z-score in test [18] turned out to be 0.0433; in test [19] it was 0.499; in [20], 0.213. Also, the z-score is -0.232 (inactive) in test [8]; -26.1 (active) in test [12]; -20.2 (active) in [13]; -3.95 (inactive) in test [14]; -6.17 (inactive) in test [16].

On to `C[N+](C)(C)CCCCCCNC(=O)[C@@H]1C[C@@H]2C(=O)N[C@@H](Cc3ccccc3)C(=O)N2[C@@H]1c1ccc(O)cc1`, for which the composite z-score in test [1] was -0.283; in [2], 1.18; in [3], -0.0138; in [4], 0.33; in [5] it was 0.581; in test [6], 1.73. Also, the composite z-score was 1.03 in test [7]; 0.957 in [9]; 0.0373 in [10]; 1.54 in test [11]; 3.06 in test [15]; -0.183 in test [17]. Further, the results for the composite z-score in test [18], in [19] and in [20] were 1.46, 1.04 and 0.0144, respectively. Further, the z-score in test [8] is 2.56 (inactive); in test [12] it was -0.351 (inactive); in [13], -0.193 (inactive); in [14], -0.496 (inactive); in test [16] it was -0.0343 (inactive).

These data come from PubChem BioAssay.
